Measurements taken from PubChem BioAssay (NCI).
This is part of a sample that, as a whole, favours compounds with a hit. Of some 83,000 tested, about 20% had one in any assay.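 Cell lines were cultured in 96-well plates, exposed to a single compound concentration, and assessed for percent growth 48 hours later.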 The source made the active and inactive calls. How the source made its calls: active means growth percent below 10; inactive means the rest.

System: BT-549 breast
Test: NCI-60 one-dose screen, 48 h (100 = growth as untreated, 0 = no growth, -100 = all killed)
Details: 10 µM unless noted

Row | SMILES | growth
1 | COc1cc(C2CC(c3ccccc3)=NN2C=O)ccc1Oc1nc2c(c(=O)n(C)c(=O)n2C)n1C (stereo not drawn) | 95.7% (inactive)
2 | COc1ccc2[nH]cc(C3(c4c[nH]c5ccc(OC)cc45)C(=O)Nc4ccc(F)cc43)c2c1 | 80.1% (inactive)
3 | CC1=CC(=O)OC1C/C=C(\C)CCC1[C@@]2(C)CCC[C@@](C)(C(=O)O)C2CC[C@@]1(C)O (stereo partly drawn) | 67.3% (inactive)
4 | CC1=C(/C=C/C(C)=C/C=C(C(=O)O)\C(C)=C\C(=O)O)C(C)(C)CCC1 | 100% (inactive)
5 | CCN(CCC#N)c1ccccc1 | 110% (inactive)
6 | CCCCOC(=O)c1cc(O)c(O)c(O)c1 | 67.4% (inactive)
7 | COc1cccc(-c2nc3sccn3c2-c2ccnc(NCCN3CCCNS3(=O)=O)n2)c1 | 113% (inactive)
8 | CC(=O)Oc1ccccc1C(=O)Nc1ncc([N+](=O)[O-])s1 | -29.4% (active)
9 | Cc1ccc([C@H]2c3[nH]c4ccccc4c3C[C@H]3C(=O)N(CCCCCCC(=O)NO)CC(=O)N23)cc1 | 68% (inactive)
10 | COc1ccc(-c2cc(-c3cn(-c4cccc(Cl)c4)nc3-c3ccc(OC)cc3)[nH]c(=S)n2)cc1 | 103% (inactive)
11 | CCn1c(Cc2ccccc2Nc2c(Cl)cccc2Cl)nnc1SCC(=O)Nc1ccccc1C(F)(F)F | 94.4% (inactive)
12 | COc1cc(/C=C/c2cc(/C=C/c3ccc(O)c(OC)c3)n(C(=O)c3ccccc3Br)n2)ccc1O | 14.5% (inactive)
13 | CCOC(=O)C(Cc1ccccc1)n1c(O)c(/C=N/c2ncc(Cc3ccc(Cl)cc3Cl)s2)sc1=S (stereo not drawn) | -1.04% (active)
